Pol beta inh: inhibitors of human DNA polymerase beta. Pol beta primer extension/strand displacement, fluorescence kinetic. Potency, µM (titrated, usually from 114 µM), inactives show top-dose activity change, negative = inhibition, usual class: inhibitors. AID 485314. actives 1.3% (n = 340,000); further: potency means the concentration at half of the fitted maximal effect; on the % scale 0 is the no-effect control and ±100 the full control effect
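Curves were derived by four-parameter Hill fits of normalized qHTS data. The kinetic fluorescent primer-extension read was taken at 0 and 10 min after 50 nM substrate, following a 15 min room-temperature preincubation of 10 nM enzyme with compounds.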
Pol kappa inh: inhibitors of human DNA polymerase kappa; Q9UBT6; purified Pol kappa, fluorescent DNA synthesis assay, 10 min; Potency, µM (highest dose often 107 µM), inactives show at the top dose activity, negative = inhibition, actives largely listed as inhibitors; actives 0.53% (n = 400,000); AID 588579; further: potency means the concentration at half of the fitted maximal effect; on the % scale 0 is the no-effect control and ±100 the full control effect
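Readout: fluorescence, taken kinetically at 0 and 10 min. Conditions: 10 nM Pol kappa, 15 min RT compound preincubation, 50 nM substrate final. Controls: enzyme-free buffer wells.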
POLI inh: inhibitors of human DNA polymerase iota | Q9UNA4 | Pol iota fluorescent replication assay, 10 min | Potency, µM (series often up to 115 µM), for inactives: top-dose activity, negative = inhibition, most hits filed as inhibitors | actives 1% (n = 390,000); further: potency means the concentration at half of the fitted maximal effect
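Pol iota at 10 nM preincubated 15 min with compounds at room temperature; reaction started with fluorescent substrate, 50 nM final. Fluorescence read kinetically at 0 and 10 min; buffer-only wells as negative control.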
PI5P4K alpha inh: PI5P4K alpha (human) kinase inhibition | P48426 | PI5P4Kalpha enzyme, ADP-Glo luminescence, 60 min; hits give low values | max response, % | actives 1.2% (n = 330,000) | AID 652105; active means max response of -50% or lower; inconclusive means between -30% and -50%; inactive means -30% or higher; further: value at the top dose of about 77 µM; on the % scale 0 is the no-effect control and ±100 the full control effect
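qHTS, 1536-well: enzyme/substrate mix, compound by pin tool, 5 microM ATP final; RT 60 min; ADP-Glo reagents 1 (45 min) then 2 (30 min); luminescence.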
ALOX12 inh: ALOX12 (human) lipoxygenase inhibition | P18054 | purified 12hLO, xylenol orange hydroperoxide absorbance | Potency, µM (series often up to 108 µM), for inactives: at the top dose activity change, negative = inhibition, usual class: inhibitors | actives 1.1% (n = 580,000) | AID 1671190; further: potency means the concentration at half of the fitted maximal effect; on the % scale 0 is the no-effect control and ±100 the full control effect
Target sequence (P18054 whole entry, looked up): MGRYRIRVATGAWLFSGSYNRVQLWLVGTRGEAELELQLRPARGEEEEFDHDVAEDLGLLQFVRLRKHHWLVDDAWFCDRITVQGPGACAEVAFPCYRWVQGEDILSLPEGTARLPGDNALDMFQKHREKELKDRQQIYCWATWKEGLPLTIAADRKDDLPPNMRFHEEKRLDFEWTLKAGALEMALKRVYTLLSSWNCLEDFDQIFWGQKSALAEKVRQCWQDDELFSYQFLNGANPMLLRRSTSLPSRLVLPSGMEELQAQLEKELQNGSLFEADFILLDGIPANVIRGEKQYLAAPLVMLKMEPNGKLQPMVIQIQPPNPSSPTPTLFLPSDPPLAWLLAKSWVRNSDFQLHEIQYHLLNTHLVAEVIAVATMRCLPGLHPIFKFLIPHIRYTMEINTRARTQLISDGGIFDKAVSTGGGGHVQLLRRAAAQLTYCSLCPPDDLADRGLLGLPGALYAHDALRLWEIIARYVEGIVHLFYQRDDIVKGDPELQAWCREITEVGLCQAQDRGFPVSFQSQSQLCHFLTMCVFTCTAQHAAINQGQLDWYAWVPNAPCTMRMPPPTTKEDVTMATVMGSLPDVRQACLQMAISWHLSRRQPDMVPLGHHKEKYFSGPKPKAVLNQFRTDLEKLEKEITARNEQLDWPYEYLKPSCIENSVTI
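Hydroperoxide product was detected by ferrous iron/xylenol orange as the 573 to 405 nm absorbance ratio. Arachidonic acid at 40 uM (final) was turned over for 30 min at room temperature by 150 nM human 12hLO, pH 7.0 Hepes buffer, after 15 min compound preincubation.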
Pol eta inh: blocks human DNA polymerase eta activity; Potency, µM (titrated, usually from 114 µM), for the others: at the top dose activity change, negative = inhibition, hits mostly inhibitors; actives 1.2% (n = 390,000); AID 588591; recombinant Pol eta, fluorescent DNA replication assay; further: potency means the concentration at half of the fitted maximal effect; on the % scale 0 is the no-effect control and ±100 the full control effect
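Pol eta at 10 nM preincubated with compounds 15 min at room temperature; reaction started with fluorescent substrate (50 nM final) and read kinetically at 0 and 10 min.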
Starred values were filed as active, the others as inactive; i = inactive; ? = inconclusive; nt = not tested or not shown; ! = not active in a repeat; [ ] = dose if it differs, or a comment. Rows were chosen to be rich in hits. Some 2.9% of all compounds tested hit in one or more screens of this group. Unless noted, the call rests on the fitted dose curve; in most records, active means well fitted inhibition curve with a large enough effect; inconclusive means small, poorly fitted or top-dose-only effect, or another doubt; inactive means no such curve, though single readings can be large or run the other way.

SMILES	Pol beta inh	Pol kappa inh	POLI inh	PI5P4K alpha inh	ALOX12 inh	Pol eta inh
Cc1ccc(-c2cc(C(=O)Nc3ccc(S(=O)(=O)Nc4ncccn4)cc3)[nH]n2)c(O)c1C	?	-30.6%	?	-7.0	14.7%	44.7µM*
N#Cc1ccc(C(=O)NC2CCC3CCCCC3C2)cc1 (centres undefined)	nt	nt	nt	nt	-23.8%	nt
CN/N=C/c1ccc(C#N)cc1	13.6%	3.4%	6.6%	-11.2	3.0%	4.8%
CN(CC(=O)NC1CC1)c1nc(-c2ccsc2)nc2ccccc12	nt	nt	nt	nt	10.8%	nt
CC(C)(Oc1ccc(Cl)cc1)C(=O)NC1=NN(c2ccccc2)C(=O)C1	-2.8%	?	?	0.5	50.1µM*	-6.1%
Cn1c(SCC(=O)c2cc3cc(Cl)ccc3o2)nnc1-c1cccnc1	nt	nt	nt	nt	28.2µM*	nt
Cc1cc([N+](=O)[O-])ccc1N=Cc1ccc(C#Cc2ccccc2)cc1	nt	nt	nt	nt	-2.1%	nt
COc1ccc(S(=O)(=O)c2nnn(-c3cc(Cl)c(OC)cc3OC)c2C)cc1	-0.2%	-12.1%	?	nt	-22.4%	89.1µM*
COc1cc(CNC(C)(C)CO)cc(Br)c1OCc1ccccc1	28.4%	-7.2%	63.3%	28.0	-5.4%	-9.5%
O=[S+]([O-])([O-])c1ccc2c(c1)cc([S+](=O)([O-])[O-])c1nn(-c3ccc(/C=C/c4ccc(-n5nc6c([S+](=O)([O-])[O-])cc7cc([S+](=O)([O-])[O-])ccc7c6n5)cc4[S+](=O)([O-])[O-])c([S+](=O)([O-])[O-])c3)nc12	nt	10µM*	?	nt	nt	nt
Cc1ccc(Nc2nc(-c3ccc(C)cc3)c(CC(=O)O)s2)cc1	-27.4%	1.1%	-18.5%	0.0	39.8µM*	1.8%
Cn1nnc(NC(=S)NC(=O)c2cc3ccccc3o2)n1	-6.4%	-13.7%	17.2%	-16.0	2.51µM*	-11.4%
COc1ccc(C(=O)Nc2cc(-c3nc4ccccc4o3)ccc2C)c(OC)c1	nt	nt	nt	nt	1.7%	nt
CC(=O)Nc1ccc(C(=O)OCC(=O)N2CCN(C(=O)c3ccco3)CC2)cc1	nt	-5.7%	11.8%	1.0	12.1%	-19.7%
O=C(NCc1ccco1)c1cc(=O)c2ccccc2o1	-18.2%	-8.6%	-12.4%	-1.3	1.0%	-2.8%
Cc1ncc(CO)c2c1Oc1nc(-c3ccccc3)nc(SCC(=O)Nc3cccc(C(F)(F)F)c3)c1C2	35.5µM*	-3.6%	-14.5%	nt	-16.1%	?
COc1ccc(N=c2ssnc2Cl)cc1	2.4%	6.6%	?	-82.8*	nt	-8.3%
Cc1oc(C(O)c2ccccc2F)nc1C(=O)Nc1ccc2[nH]c(=O)[nH]c2c1 (centres undefined)	nt	nt	nt	nt	5.5%[176 µM]	nt
O=C(CN1C(=O)N/C(=C\c2ccccc2OCc2ccc(C(=O)O)cc2)C1=O)Nc1ccc(F)cc1	79.4µM*	?	?	-13.3	3.9%	-13.3%
CC1=C(C(=O)OCc2ccccc2)C(c2ccccc2OS(=O)(=O)c2ccc(C)cc2)NC(=O)N1CCCC(=O)O (centres undefined)	nt	-5.3%	?	-71.9*	?	9.8%
COc1cccc(N=Nc2c(=O)[nH]n3c(=O)c4c([nH]c23)CCC4)c1	?	-30.7%	?	?	-12.4%	50.1µM*
O=C(Nc1nc2c(F)cccc2s1)c1ccc([N+](=O)[O-])o1	5.8%	-19.3%	-28.1%	-2.5	-13.8%	5.4%
O=C(N/N=C/c1cccc2ccccc12)c1cccnc1	3.0%	0.0%	-0.4%	0.8	11.2µM*	-7.9%
Cc1nn2c(c1-c1ccccc1OCc1ccccc1)N(Cc1ccc(C(=O)O)s1)CCC2	nt	nt	nt	nt	5.3%	nt
CCCCN1c2ccccc2S(=O)c2ccccc21	nt	nt	nt	nt	9.3%	nt
SMILES	Pol beta inh	Pol kappa inh	POLI inh	PI5P4K alpha inh	ALOX12 inh	Pol eta inh
Cc1ccc(/C=C/C(=O)c2ccccc2)o1	nt	nt	nt	nt	14.1µM*	nt
CCCCSc1n[nH]c(=S)c2nc[nH]c12	nt	-9.3%	?	-62.6*	?	-11.1%
O=[N+]([O-])CC(=Nc1ccc(Cl)cc1)N/N=C\c1oc(O)c2ccccc12	1.3%	-26.3%	71.0%	?	3.98µM*	39.8µM*
CCCCCCCCCCCCC[N+](C)(C)Cc1ccccc1	nt	-14.4%[60.1 µM]	nt	nt	nt	nt
CC(=O)c1cccc(NC(=O)CSc2ccc(-c3ccc4c(c3)OCO4)nn2)c1	-1.7%	-2.0%	-0.8%	-6.4	?	3.4%
COc1cc(C(=O)Nc2ccc(N3CCOCC3)nc2)cc2c1OCCO2	nt	nt	nt	nt	52.5%	nt
COc1ccc2nc(NC(=O)c3nc(S(=O)(=O)Cc4ccccc4F)ncc3Cl)sc2c1	5.62µM*	?	?	nt	-0.8%	?
O=S(=O)(c1ccc(Cl)c(NC(=S)N/N=C/c2ccc(O)cc2)c1)N1CCOCC1	18.9%	-7.1%	-7.0%	?	?	-15.7%
Cc1nc2c(C(=O)NCc3ccccc3Cl)c[nH]n2c(=O)c1Cc1cccc(Cl)c1	56.2µM*	-42.3%	56.2µM*	nt	0.0%	?
Cc1ccc2nc(-c3ccc(C)o3)cc(C(=O)O)c2c1	nt	nt	nt	nt	5.01µM*	nt
COC(=O)c1cc(Br)c(O)c(Br)c1	nt	nt	nt	nt	-19.8%	nt
CCN(CC)c1nc2ccccc2n2cnnc12	7.5%	-6.8%	89.1µM*	-0.3	0.0%	-4.3%
CCN(CC)S(=O)(=O)c1cc(NC(=O)CN2C(=O)NC(C)(c3ccccc3)C2=O)ccc1C (centres undefined)	-0.7%	-1.8%	-26.5%	0.1	-13.8%	-14.9%
COc1ccc(-c2nn3c(C(C)(C)C)nnc3s2)cc1OC	nt	nt	nt	nt	47.0%	nt
CN1CCN(c2oc(/C=C/c3cccs3)nc2C#N)CC1	nt	nt	nt	nt	-0.7%	nt
Cc1c(N2C(=O)c3ccc4c5c(ccc(c35)C2=O)CC4)c(=O)n(-c2ccccc2)n1C	5.01µM*	50.1µM*	5.62µM*	-63.6*	nt	2.82µM*
Clc1cccc(N/N=C/c2ccc(N3CCOCC3)cc2)c1	23.0%	-0.2%	24.9%	6.0	?	?
CCOC(=O)C(=O)Nc1cc(OC)c(OC)c(OC)c1	nt	nt	nt	nt	8.3%	nt
O=C1NC(=S)S/C1=C/c1ccc(Oc2cnccn2)cc1	-2.0%	4.4%	8.8%	-77.9*	-12.1%	-15.5%
CC1(C)[C@@H](O)CC[C@]2(C)[C@H]3C(=O)C=C4[C@@H]5C[C@@](C)(C(=O)O)CC[C@]5(C)CC[C@@]4(C)[C@]3(C)CC[C@@H]12	10.5%	33.6µM*!	12.9%	-0.5	-10.9%	-16.9%
CCNC(=S)N1CCC(C(O)(c2ccccc2)c2ccccc2)CC1	3.3%	-20.6%	14.9%	-2.0	-3.1%	-7.0%
CN(C(=O)CSc1nnnn1-c1ccccc1)c1ccccc1C(=O)NCc1ccco1	nt	nt	nt	nt	13.3%	nt
O=C1/C(=C\c2ccc(O)c(O)c2)SC(=S)N1Cc1ccccc1	?	-24.2%	22.4µM*	?	?	-29.8%
